# Laboratory results from article PMC5540273 (PLoS ONE, 2017).
# Key:
# [1] = test system: EIF2AK1
# [2] = test system: ERBB2
# [3] = test system: EPHB6
# [4] = test system: ERBB4
# [5] = test system: ERBB3
# [6] = test system: T1, ERK8
# T1 construct: gene MAPK15
# [7] = test system: FGFR3
# [8] = test system: FLT1
# [9] = test system: FLT4
# [10] = test system: FRK
# [11] = test system: FYN
# [12] = test system: GRK1
# [13] = test system: T2, GRK3
# T2 construct: gene ADRBK2
# [14] = test system: T3, HASPIN
# T3 construct: gene GSG2
# [15] = test system: HIPK2
# 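Note: kd values determined as follow-up on hits from a single-replicate KINOMEscan panel screen.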
smiles,measurement,setting,value
Cn1cncc1-c1ccc2ncnc(Nc3ccc(OCc4ccccc4)cc3)c2c1 [GW320571],Kd,[1],> 10000 nM
same,Kd,[2],41 nM
Nc1ncnc2[nH]c(-c3ccccc3)nc12 [AH5015],Kd,[1],> 10000 nM
COc1ccc(CNC(=O)NC2CCN(c3ccnc(Nc4cc(OC)c(OC)c(OC)c4)n3)C2)cc1 (stereo not drawn) [GSK1379748],Kd,[3],180 nM
COc1cc(Nc2nccc(N3CCC(NC(=O)Nc4cc(C)ccc4C)C3)n2)cc(OC)c1OC (stereo not drawn) [GSK1379762],Kd,[3],1100 nM
Cl.O=C(Nc1cccc(-c2nn3ncccc3c2-c2ccnc(Nc3cccnc3)n2)c1)c1c(F)cccc1F [GSK312879],Kd,[2],29 nM
same,Kd,[4],64 nM
Cl.NC(=O)c1cccc(Nc2nccc(Nc3ccc(Oc4cccc(Cl)c4)c(Cl)c3)n2)c1 [GW659008],Kd,[5],260 nM
O=C(Nc1n[nH]c2nc(-c3nccs3)c(Br)cc12)C1CC1 [SB-742251],Kd,[6],870 nM
NC(=O)c1nnc2ccccc2c1N,Kd,[7],> 10000 nM
O=C(Nc1ccccc1)Nc1cccc(Oc2ccc3nccn3n2)c1,Kd,[8],91 nM
Cn1ccc2ncnc(Oc3ccc(NC(=O)Nc4ccccc4)cc3)c21,Kd,[8],350 nM
COc1cccc(-c2cc(-c3c[nH]nc3-c3ccccn3)ccn2)c1 [GW680338],Kd,[9],> 10000 nM
O=C(O)COc1ncnc2cc(-c3ccc4[nH]ncc4c3)sc12,Kd,[10],> 10000 nM
same,Kd,[11],> 10000 nM
CC(=O)Nc1nc2cnc(Nc3cc(NC(=O)c4cccc(CCC#N)c4)ccc3C)nc2s1,Kd,[10],> 10000 nM
CC(C)(C)c1ccc(C(=O)Nc2cn3cc(Cl)ccc3n2)cc1,Kd,[11],> 10000 nM
CCCc1ccc(S(=O)(=O)NC2CCN(c3ccnc(Nc4ccc(F)cc4)n3)C2)cc1 (stereo not drawn) [GSK1379715],Kd,[12],> 10000 nM
Clc1cc(Cl)cc(Nc2ccnc(Nc3cc(Cl)cc(Cl)c3)n2)c1 [GSK175726],Kd,[12],> 10000 nM
O=C(Nc1ccc2c(c1)OCO2)NC1CCN(c2ccnc(Nc3ccc(F)cc3)n2)C1 (stereo not drawn) [GSK1379724],Kd,[13],> 10000 nM
Cc1ccc(NC(=O)Nc2cc(C(C)(C)C)nn2-c2ccccc2)cc1 [GSK1014915],Kd,[13],> 10000 nM
Cc1csc(-c2nc(Nc3ccncc3)c3ccccc3n2)n1 [GW869640],Kd,[14],77 nM
O=C1NC(=O)C(N2CCc3ccccc32)=C1c1ccccc1Cl [SB-373598],Kd,[14],> 10000 nM
Cc1nnc(-c2ccc3occ(-c4ccc(S(C)=O)cc4)c3c2)[nH]1 (stereo not drawn),Kd,[15],320 nM
